The source of these data is PubChem BioAssay (EPA / NIEHS).

“And” between values parts separate entries of the source, which are not always exact repeats. Equal values may be shown once. Records with an inconclusive call do not appear. Some compounds were tested as several samples or in several runs, with calls that do not always agree. The source made the active and inactive calls. Rule for the calls, unless noted: active = hit-call score of the fitted dose curve at least 0.9, where 1 is the maximum; inactive = score below 0.9.

Tested on in the first assay: not listed separately
Briefly: CCTE_Mundy_HCI_hNP1_Casp3_7: CCTE's Caspase-Glo 3/7 Assay in human neuroprogenitor cells for Apoptosis, Mundy Lab (AID 2284240).
Conditions: not given
Put shortly:
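Apoptosis is scored by activated caspase-3/7 luminescence in WA09-derived neural progenitor cells, measured 26.5 h after chemical dosing. Values represent gain of signal relative to DMSO vehicle.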
Take `CC(CCl)OP(=O)(OC(C)CCl)OC(C)CCl` (stereo not given): the molecule was called inactive. The same measure, in the same setting: the value for `O=C(O)C(F)(F)C(F)(F)OC(F)(F)F` was “inactive”; that for `OCC(F)(F)C(F)(F)C(F)(F)C(F)F` was “inactive”. As to `O=C(CC(=O)C(F)(F)C(F)(F)F)C(F)(F)F`, the molecule was called inactive. On to `C=C(C)C(=O)OCC(F)(F)C(F)(F)C(F)(F)F`, for which the molecule was called inactive. Still for that read-out and setting: the same measure for `FC(F)(F)C(F)(F)C(F)(F)C(F)(F)C(F)(F)C(F)(F)C(F)(F)C(F)(F)CCS`: “inactive”; for `OCCCC(F)(F)C(F)(F)C(F)(F)C(F)(F)C(F)(F)C(F)(F)C(F)(F)F`: “inactive”; for `FC(F)(F)C(F)(F)C(F)(F)CI`: “inactive”. Consider `OC[C@@H](O)[C@@H](O)[C@H](O)[C@@H](O)CO`, for which the molecule was classed as inactive.

Take `O=C(O)C(F)(F)C(F)(F)C(F)(F)F`: the result was inactive. For `FC(F)(F)C(F)(F)C(F)(F)C(F)(F)C(F)(F)C(F)(F)C(F)(F)C(F)(F)F`, the molecule was classed as inactive. Same read-out and setting: the same measure for `FC(F)(F)C(F)(F)C(F)(F)C(F)(F)CCI`: “inactive”; for `CC(C)(C)C(=O)CC(=O)C(F)(F)C(F)(F)C(F)(F)F`: “inactive”; for `O=P(O)(O)OCCC(F)(F)C(F)(F)C(F)(F)C(F)(F)C(F)(F)C(F)(F)F`: “inactive”. `C=CC(=O)OCC(F)(F)C(F)(F)C(F)(F)C(F)(F)COC(=O)C=C`: the call was inactive. Turning to `O=C(O)C(F)(F)C(F)(F)C(F)(F)C(F)(F)C(F)(F)C(F)(F)C(F)(F)C(F)(F)Cl`, the molecule was called inactive. For the molecule `N=C(N)C(F)(F)C(F)(F)C(F)(F)C(F)(F)C(F)(F)C(F)(F)C(F)(F)F`, the result was inactive.

Tested on in another assay: not listed separately
Briefly: CCTE_Mundy_HCI_hNP1_CellTiter: CCTE's Cell Titer-Glo 2 Assay in human neuroprogenitor cells for Viability, Mundy Lab (AID 2284241; active = hit-call score of the fitted dose curve at least 0.9, where 1 is the maximum).
Conditions: not given
Put shortly: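 Human neural progenitor cells (hNP1, WA09-derived) were plated on poly-L-ornithine/laminin and grown 40 to 44 hours at 37 °C, 5% CO2 before chemical addition. Twenty-four hours later, ATP was measured by CellTiter-Glo luminescence; loss of signal versus DMSO indicates reduced viability.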
`CC(CCl)OP(=O)(OC(C)CCl)OC(C)CCl` (stereo not given): the molecule was classed as inactive.

In the case of `O=C(O)C(F)(F)C(F)(F)OC(F)(F)F`, the outcome was inactive. On the same count and under the same terms, the same measure for `OCC(F)(F)C(F)(F)C(F)(F)C(F)F`: “inactive”. On the same count and under the same terms, the same measure for `O=C(CC(=O)C(F)(F)C(F)(F)F)C(F)(F)F`: “inactive”; for `C=C(C)C(=O)OCC(F)(F)C(F)(F)C(F)(F)F`: “inactive”. Consider `FC(F)(F)C(F)(F)C(F)(F)C(F)(F)C(F)(F)C(F)(F)C(F)(F)C(F)(F)CCS`, for which the molecule was classed as inactive. The same measure, in the same setting: the same measure for `OCCCC(F)(F)C(F)(F)C(F)(F)C(F)(F)C(F)(F)C(F)(F)C(F)(F)F`: “inactive”; for `FC(F)(F)C(F)(F)C(F)(F)CI`: “inactive”; for `O=C(O)C(F)(F)C(F)(F)C(F)(F)F`: “inactive”.

With `FC(F)(F)C(F)(F)C(F)(F)C(F)(F)C(F)(F)C(F)(F)C(F)(F)C(F)(F)F`, the call was inactive. `FC(F)(F)C(F)(F)C(F)(F)C(F)(F)CCI`: the result was inactive. On the same count and under the same terms, the same measure for `CC(C)(C)C(=O)CC(=O)C(F)(F)C(F)(F)C(F)(F)F`: “inactive”; for `O=P(O)(O)OCCC(F)(F)C(F)(F)C(F)(F)C(F)(F)C(F)(F)C(F)(F)F`: “inactive”; for `C=CC(=O)OCC(F)(F)C(F)(F)C(F)(F)C(F)(F)COC(=O)C=C`: “inactive”. With `O=C(O)C(F)(F)C(F)(F)C(F)(F)C(F)(F)C(F)(F)C(F)(F)C(F)(F)C(F)(F)Cl`, the result was inactive. Still for that read-out and setting: the same measure for `N=C(N)C(F)(F)C(F)(F)C(F)(F)C(F)(F)C(F)(F)C(F)(F)C(F)(F)F`: “inactive”.

Read-out in the next assay: Interleukin 17F (IL17F), IL17F (gene 112744)
The experiment in a line: BSK_BT_xIL17F: BioMAP Diversity Plus: BT Assay for Interleukin 17F (IL17F) Biomarker Activity (AID 2284243). Conditions: primary human B cells with PBMC. Put shortly: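 Luminex readout of IL-17F secretion, 24 h; cells: human B cells with PBMC; positive-direction analysis, DMSO control.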
Consider `CC(CCl)OP(=O)(OC(C)CCl)OC(C)CCl` (stereo not given), for which the result was inactive. Same read-out and setting: the value for `OCCCC(F)(F)C(F)(F)C(F)(F)F` was “inactive”; that for `O=C(O)C(F)(F)C(F)(F)OC(F)(F)F` was “inactive”.

Consider `OCC(F)(F)C(F)(F)C(F)(F)C(F)F`, for which the outcome was inactive. In the case of `O=C(CC(=O)C(F)(F)C(F)(F)F)C(F)(F)F`, the AC50 is 20.8 µM (active) and the result was inactive. For the molecule `O=C(Cl)C(F)(F)C(F)(F)C(F)(F)C(F)(F)C(F)(F)C(F)(F)C(F)(F)C(F)(F)F`, the outcome was inactive. On the same count and under the same terms, the value for `C=C(C)C(=O)OCC(F)(F)C(F)(F)C(F)(F)F` was “inactive”; that for `FC(F)(F)C(F)(F)C(F)(F)C(F)(F)C(F)(F)C(F)(F)CCS` was “inactive”. On the same count and under the same terms, the value for `FC(F)(F)C(F)(F)C(F)(F)C(F)(F)C(F)(F)C(F)(F)C(F)(F)C(F)(F)CCS` was “inactive”. As for `OCCCC(F)(F)C(F)(F)C(F)(F)C(F)(F)C(F)(F)C(F)(F)C(F)(F)F`, the AC50 was 17.8 µM (active) and 18.5 µM (active). On to `CCO[Si](CCC(F)(F)C(F)(F)C(F)(F)C(F)(F)C(F)(F)C(F)(F)F)(OCC)OCC`, for which the outcome was inactive. Still for that read-out and setting: the same measure for `FC(F)(F)C(F)(F)C(F)(F)CI`: “inactive”; for `O=S(=O)(O)C(F)(F)C(F)(F)C(F)(F)C(F)(F)C(F)(F)C(F)(F)C(F)(F)F`: “inactive”.

For the molecule `O=C(O)C(F)(F)C(F)(F)C(F)(F)C(F)(F)F`, the outcome was inactive.

As for `O=C(O)C(F)(F)C(F)(F)C(F)(F)F`, the result was inactive. The same measure, in the same setting: the value for `FC(F)(F)C(F)(F)C(F)(F)C(F)(F)C(F)(F)C(F)(F)C(F)(F)C(F)(F)F` was “inactive”; that for `FC(F)(F)C(F)(F)C(F)(F)C(F)(F)CCI` was “inactive”. With `CCCCCCCOC(=O)c1ccccc1C(=O)OCCCCCCC`, the concentration at half-maximal activity (AC50) was 12.2 µM (active). For `O=S(=O)(OCC(F)F)C(F)(F)F`, the outcome was inactive.

On to `CCCCCCCCC(F)(F)C(F)(F)C(F)(F)C(F)(F)C(F)(F)C(F)(F)F`, for which the result was inactive. Consider `C=CC(F)(F)C(F)(F)C(F)(F)C(F)(F)C(F)(F)C(F)(F)C(F)(F)C(F)(F)F`, for which the outcome was inactive. Take `COC(=O)CCC(F)(F)C(F)(F)C(F)(F)C(F)(F)F`: the result was inactive.

As for `CC(C)(C)C(=O)CC(=O)C(F)(F)C(F)(F)C(F)(F)F`, the result was inactive. For the molecule `FC(F)(F)C(F)(F)CNCC(F)(F)C(F)(F)F`, the result was inactive.

In the case of `O=P(O)(O)OCCC(F)(F)C(F)(F)C(F)(F)C(F)(F)C(F)(F)C(F)(F)F`, the outcome was inactive. On the same count and under the same terms, the same measure for `CCCCNc1ccccc1`: “inactive”; for `FC1CC(F)(F)C(F)(F)C1(F)F` (stereo not given): “inactive”; for `FC(F)(F)C(F)(F)C(F)(F)N(C(F)(F)C(F)(F)C(F)(F)F)C(F)(F)C(F)(F)C(F)(F)F`: “inactive”. Regarding `OCC(F)(F)C(F)(F)C(F)(F)C(F)(F)C(F)(F)C(F)F`, the result was inactive. `C=CC(=O)OCC(F)(F)C(F)(F)C(F)(F)C(F)(F)COC(=O)C=C`: the AC50 was 4.17 µM (active) and 2.81 µM (active). As for `CCc1c(Br)c(Br)c(Br)c(Br)c1Br`, the result was inactive. The same measure, in the same setting: the same measure for `Nc1ccc([N+](=O)[O-])cc1O`: “inactive”. As for `O=C(O)C(F)(F)C(F)(F)C(F)(F)C(F)(F)C(F)(F)C(F)(F)C(F)(F)C(F)(F)Cl`, the outcome was inactive. Regarding `O=C(O)C(F)(F)C(F)(F)F`, the result was inactive. Consider `N=C(N)C(F)(F)C(F)(F)C(F)(F)C(F)(F)C(F)(F)C(F)(F)C(F)(F)F`, for which the AC50 is 31.7 µM (active) and the result was inactive.
